Our source for the residual activity values is ChEMBL document CHEMBL2218924, “A broad activity screen in support of a chemogenomic map for kinase signalling research and drug discovery” (Biochem J, 2013).

In assay [1] the target is Tyrosine-protein kinase SYK (Homo sapiens) (UniProt P43405). The settings on record: at 10 µM.
Assay [2] addresses T1, Mitogen-activated protein kinase kinase kinase 7 (Homo sapiens) (UniProt O43318).
T1 sequence (whole entry): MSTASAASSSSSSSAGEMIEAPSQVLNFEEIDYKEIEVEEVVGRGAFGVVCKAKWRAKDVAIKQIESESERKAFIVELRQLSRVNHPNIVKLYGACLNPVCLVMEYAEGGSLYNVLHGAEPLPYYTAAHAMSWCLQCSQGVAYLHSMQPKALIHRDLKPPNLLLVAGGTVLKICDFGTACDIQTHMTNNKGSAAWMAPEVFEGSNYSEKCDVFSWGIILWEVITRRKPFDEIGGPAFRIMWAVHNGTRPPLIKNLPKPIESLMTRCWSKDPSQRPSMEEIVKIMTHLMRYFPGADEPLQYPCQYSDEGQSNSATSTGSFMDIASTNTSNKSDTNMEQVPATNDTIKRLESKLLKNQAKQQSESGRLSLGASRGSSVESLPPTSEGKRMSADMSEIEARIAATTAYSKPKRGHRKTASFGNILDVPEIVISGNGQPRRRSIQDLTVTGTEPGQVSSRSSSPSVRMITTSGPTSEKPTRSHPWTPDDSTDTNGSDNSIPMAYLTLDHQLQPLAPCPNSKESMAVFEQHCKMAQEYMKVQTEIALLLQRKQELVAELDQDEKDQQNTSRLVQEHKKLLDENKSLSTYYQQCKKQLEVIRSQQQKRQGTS
The conditions noted are these: at 1 µM.

In assay [3] the target is T1, Mitogen-activated protein kinase kinase kinase 7 (Homo sapiens). The conditions noted are these: at 10 µM.
The target of assay [4] is T2, Serine/threonine-protein kinase TAO1 (Homo sapiens) (UniProt Q7L7X3).
T2 sequence (whole entry): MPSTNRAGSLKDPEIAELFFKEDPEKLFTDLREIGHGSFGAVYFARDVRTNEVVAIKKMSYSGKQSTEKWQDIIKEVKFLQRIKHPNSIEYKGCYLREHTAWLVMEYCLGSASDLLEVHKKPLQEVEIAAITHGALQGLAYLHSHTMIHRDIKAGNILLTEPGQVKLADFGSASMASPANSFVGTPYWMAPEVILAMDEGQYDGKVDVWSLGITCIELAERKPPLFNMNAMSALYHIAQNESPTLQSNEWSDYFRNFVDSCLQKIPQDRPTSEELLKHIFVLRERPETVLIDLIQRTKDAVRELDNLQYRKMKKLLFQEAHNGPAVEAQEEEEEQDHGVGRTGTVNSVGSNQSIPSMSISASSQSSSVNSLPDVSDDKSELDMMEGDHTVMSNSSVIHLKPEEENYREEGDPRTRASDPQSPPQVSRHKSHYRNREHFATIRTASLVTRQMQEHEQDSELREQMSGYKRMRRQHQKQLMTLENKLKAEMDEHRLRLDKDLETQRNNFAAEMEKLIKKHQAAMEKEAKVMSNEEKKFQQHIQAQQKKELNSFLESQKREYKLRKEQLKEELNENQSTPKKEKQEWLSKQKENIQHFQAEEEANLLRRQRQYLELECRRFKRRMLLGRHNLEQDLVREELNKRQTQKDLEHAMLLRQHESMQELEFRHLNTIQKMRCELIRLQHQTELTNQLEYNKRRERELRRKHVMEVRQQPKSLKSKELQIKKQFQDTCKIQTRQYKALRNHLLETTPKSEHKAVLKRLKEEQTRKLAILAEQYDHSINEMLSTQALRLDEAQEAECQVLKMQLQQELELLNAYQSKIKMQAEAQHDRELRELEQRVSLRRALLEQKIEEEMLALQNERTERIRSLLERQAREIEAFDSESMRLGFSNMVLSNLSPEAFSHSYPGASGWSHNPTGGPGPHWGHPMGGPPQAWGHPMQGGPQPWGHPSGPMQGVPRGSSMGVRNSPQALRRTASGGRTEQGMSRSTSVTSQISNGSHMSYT
The settings on record: at 1 µM.

In assay [5] the target is T2, Serine/threonine-protein kinase TAO1 (Homo sapiens). The settings on record: at 10 µM.
Assay [6] addresses T3, Serine/threonine-protein kinase TAO2 (Homo sapiens) (UniProt Q9UL54).
T3 sequence (whole entry): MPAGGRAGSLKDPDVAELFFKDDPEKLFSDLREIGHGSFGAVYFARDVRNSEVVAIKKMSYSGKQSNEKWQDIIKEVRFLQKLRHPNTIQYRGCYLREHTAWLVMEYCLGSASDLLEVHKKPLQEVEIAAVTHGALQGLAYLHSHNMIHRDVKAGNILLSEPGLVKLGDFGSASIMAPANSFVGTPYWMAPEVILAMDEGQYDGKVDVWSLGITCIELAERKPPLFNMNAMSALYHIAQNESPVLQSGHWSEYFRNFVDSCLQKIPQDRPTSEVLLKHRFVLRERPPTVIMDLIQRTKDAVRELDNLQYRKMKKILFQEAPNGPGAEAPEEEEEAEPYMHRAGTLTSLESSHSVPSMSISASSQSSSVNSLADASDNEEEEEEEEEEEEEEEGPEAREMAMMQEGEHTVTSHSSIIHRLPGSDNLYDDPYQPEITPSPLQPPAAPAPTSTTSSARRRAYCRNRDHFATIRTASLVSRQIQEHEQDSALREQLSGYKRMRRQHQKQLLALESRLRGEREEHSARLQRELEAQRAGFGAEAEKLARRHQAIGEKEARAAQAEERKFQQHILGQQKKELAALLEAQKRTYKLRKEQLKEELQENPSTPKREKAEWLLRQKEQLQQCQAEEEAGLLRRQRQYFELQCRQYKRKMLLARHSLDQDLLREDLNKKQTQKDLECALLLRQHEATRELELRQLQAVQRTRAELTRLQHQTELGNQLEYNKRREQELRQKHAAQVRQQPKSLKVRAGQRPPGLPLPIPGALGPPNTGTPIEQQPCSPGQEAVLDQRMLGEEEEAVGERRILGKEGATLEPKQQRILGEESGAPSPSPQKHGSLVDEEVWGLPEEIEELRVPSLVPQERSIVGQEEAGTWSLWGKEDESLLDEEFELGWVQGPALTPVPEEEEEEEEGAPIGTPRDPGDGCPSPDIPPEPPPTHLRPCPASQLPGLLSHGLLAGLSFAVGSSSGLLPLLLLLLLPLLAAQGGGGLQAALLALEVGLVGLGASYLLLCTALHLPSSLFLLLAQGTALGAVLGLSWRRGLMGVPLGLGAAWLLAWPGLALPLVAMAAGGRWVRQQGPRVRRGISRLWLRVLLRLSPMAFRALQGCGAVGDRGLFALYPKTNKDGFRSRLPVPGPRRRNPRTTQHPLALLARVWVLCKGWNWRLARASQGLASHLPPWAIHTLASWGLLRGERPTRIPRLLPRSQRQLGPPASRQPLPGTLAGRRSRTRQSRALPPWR
The conditions noted are these: at 1 µM.

For assay [7], the target named is T3, Serine/threonine-protein kinase TAO2 (Homo sapiens). The conditions noted are these: at 10 µM.
The target of assay [8] is T4, Serine/threonine-protein kinase TAO3 (Homo sapiens) (UniProt Q9H2K8).
T4 sequence (whole entry): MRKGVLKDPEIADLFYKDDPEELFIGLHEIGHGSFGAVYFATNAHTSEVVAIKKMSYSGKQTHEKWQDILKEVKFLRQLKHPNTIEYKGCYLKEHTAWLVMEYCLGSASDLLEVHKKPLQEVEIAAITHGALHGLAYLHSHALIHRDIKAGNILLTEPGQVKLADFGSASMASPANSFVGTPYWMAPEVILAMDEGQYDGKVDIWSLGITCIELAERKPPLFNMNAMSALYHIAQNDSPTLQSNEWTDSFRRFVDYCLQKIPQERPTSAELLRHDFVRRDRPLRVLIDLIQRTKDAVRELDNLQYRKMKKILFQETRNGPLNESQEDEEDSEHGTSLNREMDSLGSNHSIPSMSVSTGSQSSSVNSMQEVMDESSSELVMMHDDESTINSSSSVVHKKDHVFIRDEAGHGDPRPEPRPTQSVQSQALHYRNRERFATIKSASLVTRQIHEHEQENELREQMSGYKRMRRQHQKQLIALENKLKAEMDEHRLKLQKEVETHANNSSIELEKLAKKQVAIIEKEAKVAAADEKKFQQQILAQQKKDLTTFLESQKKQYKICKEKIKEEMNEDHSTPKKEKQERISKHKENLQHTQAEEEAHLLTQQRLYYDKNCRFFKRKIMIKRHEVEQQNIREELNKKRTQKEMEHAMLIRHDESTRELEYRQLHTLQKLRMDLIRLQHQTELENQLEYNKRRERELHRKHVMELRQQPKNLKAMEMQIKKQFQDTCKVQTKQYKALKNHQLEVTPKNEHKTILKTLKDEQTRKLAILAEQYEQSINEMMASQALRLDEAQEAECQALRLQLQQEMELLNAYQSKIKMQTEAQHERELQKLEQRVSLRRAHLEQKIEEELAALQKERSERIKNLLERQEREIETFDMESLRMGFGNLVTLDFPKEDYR
The conditions noted are these: at 1 µM.

Assay [9] deals with T4, Serine/threonine-protein kinase TAO3 (Homo sapiens). The conditions noted are these: at 10 µM.
Assay [10] deals with T5, Serine/threonine-protein kinase TBK1 (Homo sapiens) (UniProt Q9UHD2).
T5 sequence (whole entry): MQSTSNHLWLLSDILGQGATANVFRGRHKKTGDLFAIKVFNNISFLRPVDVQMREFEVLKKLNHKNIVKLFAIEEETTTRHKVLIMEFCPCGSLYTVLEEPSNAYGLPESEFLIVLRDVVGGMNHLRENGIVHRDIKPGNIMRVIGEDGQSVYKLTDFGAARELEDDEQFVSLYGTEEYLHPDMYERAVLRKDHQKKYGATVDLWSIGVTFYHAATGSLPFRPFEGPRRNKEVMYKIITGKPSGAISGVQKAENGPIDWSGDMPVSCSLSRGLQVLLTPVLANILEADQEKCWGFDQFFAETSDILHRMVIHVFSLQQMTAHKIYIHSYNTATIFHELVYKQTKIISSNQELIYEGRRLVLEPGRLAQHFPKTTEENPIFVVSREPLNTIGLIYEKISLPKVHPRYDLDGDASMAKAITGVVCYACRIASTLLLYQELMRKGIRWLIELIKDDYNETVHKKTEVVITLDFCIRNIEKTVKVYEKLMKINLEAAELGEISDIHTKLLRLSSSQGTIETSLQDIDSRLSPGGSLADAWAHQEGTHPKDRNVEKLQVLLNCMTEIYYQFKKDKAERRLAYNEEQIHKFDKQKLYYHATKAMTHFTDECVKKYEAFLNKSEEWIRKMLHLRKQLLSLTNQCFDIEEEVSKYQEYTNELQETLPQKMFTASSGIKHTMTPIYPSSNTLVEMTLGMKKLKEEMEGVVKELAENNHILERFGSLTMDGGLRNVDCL
The settings on record: at 1 µM.

Take `CCOc1cc2ncnc(Nc3cccc(Br)c3)c2cc1OCC`: the residual activity is 58% in [1]; 95% in [2]; 83% in assay [3]; 86% in assay [4]; 73% in [5]; 101% in assay [6]. For the same compound, the residual activity in [7] was determined as 84%; in assay [8] it was 100%; in assay [9], 81%; in assay [10], 70%.
